Measured values from PubChem BioAssay AID2025 (NMMLSC, 2009).
The campaign covered roughly 330,000 compounds. About 980 (0.3%) were called active. Only a selection was taken, and actives are over-represented in it overall. Unmarked numbers belong to inactive results.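 Rule for the calls: active = percent response vs DMSO below 50%; inconclusive = fewer than 70 events counted for the yeast strain; inactive = the rest.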

assay: RPL19A-GFP expression modulators in yeast, primary screen, cell-based, S. cerevisiae, multiplex flow cytometry, MLPCN (AID 2025);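 note: median channel GFP fluorescence of the barcoded RPL19A-GFP strain; ratio of sample median GFP to plate DMSO average so 100% = DMSO; lower means less RPL19A-GFP as with rapamycin TOR inhibition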; settings: S. cerevisiae RPL19A-GFP strain, 3 h, at 10 µM, stronger effect = lower value

Q: For `COc1ccc(CN(Cc2ccco2)S(=O)(=O)c2ccc(S(=O)(=O)N3CCCC3)cc2)cc1`, which percent response vs DMSO is on record?
A: Its percent response vs DMSO is 107%.

Q: Which percent response vs DMSO does the source give for `O=P(c1cccs1)(c1cccs1)c1cccs1` here?
A: The percent response vs DMSO was 98.8%.

Q: Which percent response vs DMSO does the source give for `O=C(CN1CCN(S(=O)(=O)c2ccc(Br)cc2)CC1)Nc1ccccc1C(=O)c1ccccc1` here?
A: Its percent response vs DMSO is 100%.

Q: Which percent response vs DMSO does the source give for `CC(C)CCN1CCN=C1N(C)C` here?
A: Its percent response vs DMSO is 99.1%.

Q: With `O=C1CN(C(=O)COC(=O)c2cnc(Cl)c(Cl)c2)c2ccccc2N1` as the compound, how does the percent response vs DMSO read?
A: The percent response vs DMSO was 18.6% [may fluoresce violet] (active).

Q: For `Cc1c(C#N)c(NC(=O)c2ccccc2)n(Cc2ccccc2)c1C`, which percent response vs DMSO is on record?
A: The percent response vs DMSO was 92.3%.

Q: Which percent response vs DMSO does the source give for `Cn1ccs/c1=N\S(=O)(=O)c1ccc(C(C)(C)C)cc1` here?
A: The percent response vs DMSO was 43.3% [may fluoresce violet] (active).

Q: With `COc1ccccc1OCCNCC(O)COc1cccc2[nH]c3ccccc3c12` (configuration not stated) as the compound, how does the percent response vs DMSO read?
A: Its percent response vs DMSO is 103%.

Q: Which percent response vs DMSO does the source give for `COc1ccccc1CNC(=O)C1CCN(S(=O)(=O)c2ccc3c(c2)CC(C)N3C(=O)C2CC2)CC1` (configuration not stated) here?
A: The percent response vs DMSO was 102%.

Q: Which percent response vs DMSO does the source give for `COc1ccc(/C(C)=N/NC(=O)c2ccc3nc[nH]c3c2)cc1` here?
A: The percent response vs DMSO was 22.1% [may fluoresce violet] (active).

Q: For `CC1(C)CC2CC(C)(CN2c2ncnc3ccc(Br)cc23)C1` (configuration not stated), which percent response vs DMSO is on record?
A: The percent response vs DMSO was 105%.

Q: For `CC(=O)c1ccc(N2CCN(C(=O)CCNC(=O)Cn3ccc4ccccc4c3=O)CC2)cc1`, which percent response vs DMSO is on record?
A: The percent response vs DMSO was 104%.

Q: For `CCc1ccc(-c2cc(C)no2)cc1S(=O)(=O)NCCc1ccc(S(N)(=O)=O)cc1`, which percent response vs DMSO is on record?
A: Its percent response vs DMSO is 33.8% [may fluoresce violet] (active).

Q: With `COc1ccc(CSc2nnnn2-c2ccc(C(=O)O)cc2)cc1` as the compound, how does the percent response vs DMSO read?
A: Its percent response vs DMSO is 99.4%.

Q: With `N#Cc1ccc(C(=O)Nc2nc(-c3cccs3)c(C(=O)C(F)(F)F)s2)cc1` as the compound, how does the percent response vs DMSO read?
A: The percent response vs DMSO was 97.5%.

Q: For `O=C(CN1C(=O)COc2ccc(Cl)cc21)N1CCOCC1`, which percent response vs DMSO is on record?
A: The percent response vs DMSO was 101%.

Q: For `CCOc1ccc(Br)cc1S(=O)(=O)Nc1ccc(C(=O)OC(C)C(=O)N(C)c2ccccc2)cc1` (configuration not stated), which percent response vs DMSO is on record?
A: The percent response vs DMSO was 99.2%.

Q: For `CCOC(=O)c1nnn(-c2nonc2-n2cccc2)c1CN1CCOCC1`, which percent response vs DMSO is on record?
A: Its percent response vs DMSO is 95.3%.

Q: For `CCOc1ccccc1N1C(=O)CC(Sc2nccc(C)n2)C1=O` (configuration not stated), which percent response vs DMSO is on record?
A: The percent response vs DMSO was 101%.

Q: For `Cc1ccc(-c2csc(NC(=O)Cn3[nH]c(=O)c4ccccc4c3=O)n2)cc1`, which percent response vs DMSO is on record?
A: The percent response vs DMSO was 103%.

Q: With `COc1ccc(CCNc2cc(N3CCN(C(=O)c4ccccc4OC)CC3)ccc2[N+](=O)[O-])cc1OC` as the compound, how does the percent response vs DMSO read?
A: Its percent response vs DMSO is 19.6% [may fluoresce violet] (active).

Q: With `CC1(C)OC(=O)N2CCc3ccccc3C21C` (configuration not stated) as the compound, how does the percent response vs DMSO read?
A: The percent response vs DMSO was 99%.

Q: With `O=C(Cn1ncc2c3ccccc3n(Cc3ccccc3)c2c1=O)NCc1ccccn1` as the compound, how does the percent response vs DMSO read?
A: Its percent response vs DMSO is 93.6%.

Q: Which percent response vs DMSO does the source give for `CCC(=O)N1c2ccc(S(=O)(=O)CCC(=O)N3CCN(c4ccccc4)CC3)cc2CC1C` (configuration not stated) here?
A: Its percent response vs DMSO is 105%.

Q: With `O=C(CNC(=O)c1ccc(Cl)cc1Cl)NCC(=O)Nc1ccccc1N1CCOCC1` as the compound, how does the percent response vs DMSO read?
A: The percent response vs DMSO was 100%.

Q: For `Cc1nc(C)c(C(=O)Nc2cccc(C)c2C)o1`, which percent response vs DMSO is on record?
A: The percent response vs DMSO was 98.6%.

Q: With `CSc1nc2nc3c(c(=O)n2[nH]1)CCC3` as the compound, how does the percent response vs DMSO read?
A: Its percent response vs DMSO is 89.8%.

Q: For `COc1ccc(CN2CC(C(=O)NCCc3ccc(Cl)cc3)CC2=O)cc1` (configuration not stated), which percent response vs DMSO is on record?
A: The percent response vs DMSO was 32.5% [may fluoresce violet] (active).

Q: With `CNS(=O)(=O)c1cccc(C(=O)NC2CCCc3ccccc32)c1` (configuration not stated) as the compound, how does the percent response vs DMSO read?
A: The percent response vs DMSO was 101%.

Q: For `Cc1ccc(Cn2c(C)c3cnn(CC(=O)NCc4ccccn4)c(=O)c3c2C)cc1`, which percent response vs DMSO is on record?
A: Its percent response vs DMSO is 99.3%.

Q: Which percent response vs DMSO does the source give for `NC(=O)C1CCN(CC(O)CSc2ccc(F)cc2)CC1` (configuration not stated) here?
A: Its percent response vs DMSO is 99.8%.

Q: Which percent response vs DMSO does the source give for `O=C(Cn1[nH]c(=O)c2ccccc2c1=O)Nc1cccc(-c2nnc3n2CCCCC3)c1` here?
A: Its percent response vs DMSO is 17.9% [may fluoresce violet] (active).

Q: For `CCCCNC(=O)CCNC(=O)c1ccc(C(C)(C)C)cc1`, which percent response vs DMSO is on record?
A: Its percent response vs DMSO is 47.4% [may fluoresce violet] (active).

Q: Which percent response vs DMSO does the source give for `Cc1ccc(OCC(=O)Nc2ccc(N3CCN(C(=O)c4ccco4)CC3)cc2)c(C)c1` here?
A: Its percent response vs DMSO is 41.5% [may fluoresce violet] (active).

Q: Which percent response vs DMSO does the source give for `Cc1ccc(C23CC4CC(CC(C(=O)NCC(=O)O)(C4)C2)C3)cc1` here?
A: Its percent response vs DMSO is 30% [may fluoresce violet] (active).

Q: With `CCCC(NC(=O)c1ccco1)c1nc2ccccc2[nH]1` (configuration not stated) as the compound, how does the percent response vs DMSO read?
A: Its percent response vs DMSO is 104%.

Q: With `CCS(=O)(=O)Nc1ccc(C2=NN(C(C)=O)C(c3cccs3)C2)cc1` (configuration not stated) as the compound, how does the percent response vs DMSO read?
A: Its percent response vs DMSO is 102%.

Q: Which percent response vs DMSO does the source give for `Cc1cccc(N2CCN(C(=O)CN(C)S(=O)(=O)c3ccc4c(c3)CCC(=O)N4)CC2)c1C` here?
A: Its percent response vs DMSO is 99.3%.

Q: For `Cc1cc(NC(=O)CSc2nccn2-c2ccc([N+](=O)[O-])cc2)no1`, which percent response vs DMSO is on record?
A: Its percent response vs DMSO is 98.9%.

Q: With `COC(=O)c1cc(C(=O)OCC(=O)Nc2cc(C)on2)cc([N+](=O)[O-])c1` as the compound, how does the percent response vs DMSO read?
A: The percent response vs DMSO was 41.7% [may fluoresce violet] (active).

Q: With `COc1ccc(-c2nc3ccccc3n2CCC(C)C)cc1OC` as the compound, how does the percent response vs DMSO read?
A: Its percent response vs DMSO is 98.3%.

Q: With `CCC(Oc1ccccc1)C(=O)NCc1cccnc1` (configuration not stated) as the compound, how does the percent response vs DMSO read?
A: The percent response vs DMSO was 100%.

Q: For `CCOc1ccc(C(C(=O)NC2CCCC2)N(C(=O)c2snc(C(N)=O)c2N)C2CCCC2)cc1` (configuration not stated), which percent response vs DMSO is on record?
A: The percent response vs DMSO was 95.8%.

Q: Which percent response vs DMSO does the source give for `CCCCCC(O)c1cccc(OCc2ccc3ccccc3n2)c1` (configuration not stated) here?
A: Its percent response vs DMSO is 88.3%.

Q: For `CCN(CC(=O)NC(=O)NCc1ccccc1)Cc1nc2ccccc2c(=O)[nH]1`, which percent response vs DMSO is on record?
A: Its percent response vs DMSO is 102%.

Q: Which percent response vs DMSO does the source give for `Cc1cccc(OCC(=O)NC2CC(C)(C)NC(C)(C)C2)c1` here?
A: Its percent response vs DMSO is 98.6%.

Q: For `Cc1cccc(C(=O)NC(=S)N(C)C2CCCCC2)c1`, which percent response vs DMSO is on record?
A: Its percent response vs DMSO is 96.9%.

Q: With `O=C1N(c2ccc(Cl)cc2)C(c2ccc(Cl)cc2)N2CCCN12` (configuration not stated) as the compound, how does the percent response vs DMSO read?
A: Its percent response vs DMSO is 95.4%.

Q: With `O=C(CC(n1cncn1)C(Cl)(Cl)Cl)c1ccc([N+](=O)[O-])cc1` (configuration not stated) as the compound, how does the percent response vs DMSO read?
A: The percent response vs DMSO was 104%.

Q: For `CN(C)C(=O)c1cc(Br)ccc1Cl`, which percent response vs DMSO is on record?
A: The percent response vs DMSO was 95.1%.

Q: For `CCc1ccc(OCC2c3cc(OC)c(OC)cc3CCN2C(C)=O)cc1` (configuration not stated), which percent response vs DMSO is on record?
A: Its percent response vs DMSO is 42.9% [may fluoresce violet] (active).

Q: Which percent response vs DMSO does the source give for `CC(C)(C)C(=O)Nc1ccc(-c2cn3cccnc3n2)cc1` here?
A: Its percent response vs DMSO is 105%.

Q: For `O=C(CCC(=O)c1ccccc1)NCc1cccc(C(F)(F)F)c1`, which percent response vs DMSO is on record?
A: Its percent response vs DMSO is 98.9%.

Q: With `COc1ccc(CN2CC(C(=O)NC3CCCCC3)CC2=O)cc1` (configuration not stated) as the compound, how does the percent response vs DMSO read?
A: The percent response vs DMSO was 99.4%.

Q: With `CCOC(=O)c1c(CN2CCOCC2)n(-c2ccccc2)c2ccc(O)cc12` as the compound, how does the percent response vs DMSO read?
A: Its percent response vs DMSO is 14.2% [may fluoresce violet] (active).

Q: Which percent response vs DMSO does the source give for `CCn1cc(C(=O)OCC(=O)Nc2cccc(C)c2)c(=O)c2ccc(C)nc21` here?
A: Its percent response vs DMSO is 96.6%.

Q: Which percent response vs DMSO does the source give for `CC(C)(C)NC(=O)CN(Cc1cccs1)C(=O)CNS(=O)(=O)c1ccccc1` here?
A: The percent response vs DMSO was 107%.
